Bioassay records deposited in PubChem by several laboratories.
Most compounds without a hit are left out; they make up all but 4.6% or so of the library.
tim10-1 inh = growth inhibitors of tim10-1 mutant yeast, primary screen, luminescence, uHTS; S. cerevisiae tim10-1 ts strain growth, BacTiter-Glo, 24 h; inhibition, % at 20 µM; 2.2% of 330,000 active; AID 463190, 2010;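 active means inhibition of at least 40%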;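 further: mutant grown at 25 °C; 0% = DMSO wells with yeast and 100% = wells holding no yeast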
tim23-1 inh = growth inhibitors of tim23-1 mutant yeast, primary screen, luminescence, uHTS; S. cerevisiae tim23-1 growth, BacTiter-Glo luminescence, 24 h; inhibition, % at 20 µM; 1.3% of 330,000 active;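 active means growth inhibition of the mutant yeast at or above 50%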;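 further: temperature-sensitive mutant grown at 25 °C; plate controls were DMSO-treated mutant yeast for no effect and medium wells lacking yeast for full effect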
TIM10 inh = growth inhibitors of isogenic TIM10 control yeast, primary screen, counter-screen for tim10-1 yeast inhibitor project, luminescence, uHTS; S. cerevisiae TIM10 strain growth, BacTiter-Glo luminescence, 24 h; inhibition, % at 10 µM; 1.4% of 330,000 active; AID 463195, 2010;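 active means inhibition of 40% or more at the single tested concentration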;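 further: wild-type TIM10 isogenic control strain grown at permissive 25 °C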
SKKanGAS inh = S. pyogenes SKKanGAS growth inhibitors in kanamycin, primary screen, streptokinase expression inhibitor project, SKKanGAS strain, BacTiter-Glo luminescence | 6 h | inhibition, % at 7.5 µM | 1.3% of 300,000 active | AID 1662, 2009;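 active means mean replicate score, as percent of positive control median, at least 50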;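 further: strain carries kanamycin resistance gene driven by streptokinase promoter and grows in 40 µg/ml kanamycin; loss of luminescence reflects streptokinase promoter inhibition or plain growth inhibition; 0% = median of DMSO wells and 100% = positive control at its reference dose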
NLRP3 yeast inh = NALP3 inflammasome inhibitors in reconstituted yeast, primary screen, luminescence, uHTS. Yeast reconstituted NLRP3/ASC/caspase-1, beta-gal luminescence, 24 h. inhibition, % at 10 µM. 0.39% of 330,000 active. AID 2825, 2010;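 active means inhibition of 50% or more; inactive means inhibition below 50%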;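 further: plate controls were induced DMSO wells for no effect and uninduced yeast grown without galactose for full effect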
PfHsp90 set2 = growth inhibition of PfHsp90-expressing yeast, primary screen, antimalarial PfHsp90 inhibitor project, S. cerevisiae, BacTiter-Glo luminescence, single point, set 2; BacTiter-Glo ATP, 48 h; yeast lacking PDR1 and PDR3 efflux regulators; AID 504621, 2011; inhibition, % at 9.4 µM; 0.32% of 310,000 active;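 active means every replicate shows inhibition above about 80%, whatever the replicate mean, limit read from the data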;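 further: 0% = DMSO neutral controls and 100% = 20 µM radicicol positive controls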
TIM10 conf = growth inhibitors of wild-type TIM10 yeast, confirmation, counter-screen for tim10-1 synthetic lethality project, single concentration, luminescence, S. cerevisiae | 63% of 4,600 active | inhibition, % at 10 µM | AID 463215, 2010 | shares compounds with TIM10 inh | S. cerevisiae tim10 strain growth, BacTiter-Glo luminescence, 24 h;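 active means inhibition of yeast growth at or above a set limit in either of two replicates at 10 µM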;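 further: this counterscreen used the strain with wild-type TIM10; 0% = yeast with DMSO and 100% = medium wells lacking yeast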
tim23-1 conf = tim23-1 mutant yeast growth inhibitors, confirmation, luminescence, single concentration. 83% of 4,400 active. S. cerevisiae tim23-1 growth, BacTiter-Glo luminescence, 24 h. AID 463218, 2010. inhibition, % at 20 µM. shares compounds with tim23-1 inh;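 active means inhibition above about 39% in either of two replicate wells at 20 µM, limit read from the data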;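 further: temperature-sensitive tim23-1 mutant grown at 25 °C; 0% = DMSO wells with yeast and 100% = medium wells without yeast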
The depositor's hits bear a star; ? = inconclusive; . = no result given.

SMILES	tim10-1 inh	tim23-1 inh	TIM10 inh	SKKanGAS inh	NLRP3 yeast inh	PfHsp90 set2	TIM10 conf	tim23-1 conf
N#CC(C#N)=Cc1cnc(N2CCN(c3ccccc3)CC2)s1	4	1	-8	-6	23	0	.	.
COc1cccc(OCc2cc(C(=O)N3CCN(C)C(c4ccccc4)C3)no2)c1 (stereo not given)	39	53*	41*	-1	21	?	50*	48*
CN1CCN(S(=O)(=O)c2cccc(C(=O)N(C)CC(=O)Nc3ccc(F)c(F)c3F)c2)CC1	19	15	8	-9	12	.	.	.
CCOc1ccc2cc(C#N)c(SCC(=O)N3CCC(C)CC3)nc2c1	36	52*	59*	-2	9	.	14	50*
N#CCC(=O)c1sccc1-n1cccc1	18	37	22	-3	17	2	.	.
NS(=O)(=O)c1ccc(N2N=C(c3ccccc3)CC2c2cccc(Cl)c2)cc1 (stereo not given)	24	53*	17	.	.	-34	.	31
Cc1[nH]nc(N=CC2=C(O)CC(C)(C)CC2=O)c1-c1ccc(Cl)cc1	36	21	41*	2	1	-2	30*	.
CC12CCC(C(=O)N(CSC(=S)N/N=C\c3ccccc3)C1=O)C2(C)C (stereo not given)	36	5	58*	6	22	0	50*	.
COc1ccc(-c2n[nH]c(C)c2-c2cnn(-c3ccccc3)c2)c(O)c1C	39	51*	48*	48	9	-14	45*	59*
CCC(C)c1ccc(NC(=O)C2CC3CCC2C3)cc1 (stereo not given)	24	52*	39	2	20	-10	.	51*
Cc1ccc(NC(=O)NCc2cccn2C)cc1C	5	1	1	2	13	-6	.	.
O=C(/C=C/c1cccc([N+](=O)[O-])c1)c1ccco1	35	64*	62*	-2	23	85*	76*	3
CC(C)(C)c1ccc(S(=O)(=O)N2CCC(c3nc4ccc(Cl)cc4[nH]3)CC2)cc1	26	64*	50*	?	13	-24	56*	22
COc1cc(/C=C2\C(C)=C(C#N)c3nc(N)c(C#N)c(C)c32)ccc1OCC(=O)O	39	61*	44*	3	8	-11	31*	48*
CCOC(=O)c1cc(C)n(CCc2ccccc2)c1C	13	15	6	-1	16	62	.	.
COCc1cc(=O)n2[nH]cc(-c3ccccc3)c2n1	4	8	-5	8	0	5	.	.
Nc1ccc(-n2cnc3cc([N+](=O)[O-])ccc32)cc1	10	11	7	1	34	-1	.	.
CCC1CCc2sc(C(=O)N(C)CC(=O)Nc3ccc(N4CCOCC4)cc3)cc2C1 (stereo not given)	7	-14	-71	4	19	-25	.	.
O/C(=C\c1nc2ccccc2nc1/C=C(\O)c1ccccc1)c1ccccc1	37	63*	45*	9	16	-8	54*	68*
COc1ccc(CC(=O)OCC(=O)Nc2cccc(Cl)c2)cc1	16	24	6	12	11	7	.	.
CCCc1nc(NCCCOCC)c2nnn(Cc3ccccc3)c2n1	12	24	1	-1	11	16	.	.
COc1ccc(N2C(=O)CSC2c2ccc3c(c2)OCO3)c(OC)c1 (stereo not given)	40	21	41*	0	-22	-1	27	.
Oc1ccccc1-c1nc(NC2CCCC2)c2ccccc2n1	30	64*	44*	24	1	115*	35*	58*
CCOC(=O)c1sc(NC(=O)c2sccc2C)cc1C	39	50*	74*	3	34	21	62*	71*
O=C1C2=C(Nc3ccccc3SC2c2ccco2)c2ccccc21 (stereo not given)	20	55*	46*	19	-2	-13	43*	82*
SMILES	tim10-1 inh	tim23-1 inh	TIM10 inh	SKKanGAS inh	NLRP3 yeast inh	PfHsp90 set2	TIM10 conf	tim23-1 conf
CSC1=NC(=O)/C(=C\c2cccc3ccccc23)S1	12	76*	41*	.	0	-7	26	51*
Cc1n[nH]c(C)c1Sc1ccccc1[N+](=O)[O-]	6	-7	6	-3	4	.	.	.
O=S(=O)(c1cccc(Cl)c1)N1CCN(S(=O)(=O)c2ccc3c(c2)OCCO3)CC1	-8	-13	-20	.	16	5	.	.
Cc1cccc(C(=O)NNC(=O)c2ccccc2C)c1	11	-2	-7	5	14	-6	.	.
CCOC(=O)c1sc(NC(=S)NC(=O)C2CC2)cc1C	17	14	8	-3	9	-20	.	.
C(=N\Nc1nc2ccccc2[nH]1)/c1cccc2cccnc12	26	55*	67*	38	29	10	55*	48*
O=c1[nH]cnc2ncc(-c3ccc(O)cc3)nc12	4	16	41*	-1	14	-7	-10	.
COCCn1c(SCC(=O)NC2CCCC2)nc2c(c1=O)SCC2	9	14	16	2	3	4	.	.
O=C(OCC#CCSc1nnc(-c2ccc([N+](=O)[O-])cc2)o1)c1cccs1	36	22	41*	3	15	-3	33*	.
CCN1C(=O)[C@H]2[C@H]3CN=C(SCC(=O)c4ccccc4)N3[C@@](C)(C(=O)OC)[C@H]2C1=O	15	26	1	.	.	-6	.	.
COc1ccc(C2CC(=O)C=C(NNS(=O)(=O)c3ccc(C)cc3)C2)cc1 (stereo not given)	8	23	11	-2	7	1	.	.
CCCCCCn1c(-c2ccco2)nc2oc3cc(OC)ccc3c(=O)c2c1=O	34	50*	45*	36	17	-6	16	37*
CCOC(=O)c1ccc(N2N=C(C)/C(=C/C=C/c3ccco3)C2=O)cc1	17	11	11	3	3	9	.	.
O=C(Cc1ccsc1)OCC(=O)c1ccccc1	-4	10	-4	.	6	9	.	.
COCCCNC(=O)/C(C#N)=C/c1ccc(OCC(=O)O)c(OC)c1	-4	2	10	1	7	-15	.	.
COc1cc(CCC(=O)OCc2nnc(-c3ccccc3)o2)cc(OC)c1OC	32	19	21	-1	-10	-1	.	.
